Source: PubChem
In the library only some 11% were active in any assay of this set; here they are far more common.
Gal4-VP16 FLuc = VP16 counterscreen qHTS for inhibitors of ROR gamma transcriptional activity. AID 2546, 2010. Drosophila S2 Gal4-VP16 UAS-luciferase, luminescence, 20 h. actives 3.5% (n = 310,000). Potency, µM (highest dose often 53.6 µM), for the others: at the top dose activity, negative = inhibition, hits mostly inhibitors;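 note: Gal4-VP16 expression switched on by copper sulfate through the metallothionein promoter; potency is the fitted concentration of half-maximal effect; % is set by controls: 0 for no effect and ±100 for the full control effect; nearly all actives have a fitted effect of over 50% in size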
RORgamma inh = qHTS for inhibitors of ROR gamma transcriptional activity; AID 2551, 2010; Drosophila S2 Gal4-RORgamma UAS-luciferase reporter, 20 h; Potency, µM (highest dose often 53.6 µM), for inactives: at the top dose activity change, negative = inhibition, usual class: inhibitors; actives 5.4% (n = 310,000); note: potency is the fitted concentration of half-maximal effect; % is set by controls: 0 for no effect and ±100 for the full control effect; nearly all actives have a fitted effect of over 60% in size
Target sequence (P51450 whole entry, looked up, the tested form may be a part): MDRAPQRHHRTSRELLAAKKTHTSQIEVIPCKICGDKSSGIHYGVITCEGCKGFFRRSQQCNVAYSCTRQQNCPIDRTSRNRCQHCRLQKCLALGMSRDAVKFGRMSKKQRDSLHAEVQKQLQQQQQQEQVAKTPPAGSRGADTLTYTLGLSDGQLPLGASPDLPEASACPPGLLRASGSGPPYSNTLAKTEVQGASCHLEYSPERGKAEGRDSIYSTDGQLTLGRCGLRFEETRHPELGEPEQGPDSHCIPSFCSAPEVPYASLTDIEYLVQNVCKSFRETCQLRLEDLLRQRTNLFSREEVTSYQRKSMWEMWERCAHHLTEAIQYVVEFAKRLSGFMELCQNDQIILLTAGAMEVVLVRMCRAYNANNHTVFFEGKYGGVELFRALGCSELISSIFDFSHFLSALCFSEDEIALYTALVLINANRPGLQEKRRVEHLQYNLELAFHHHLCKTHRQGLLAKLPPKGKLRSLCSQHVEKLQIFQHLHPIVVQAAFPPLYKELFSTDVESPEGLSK
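Stably transfected Drosophila Schneider cells are the test system, with ROR gamma fused to Gal4 and luciferase under UAS control; luminescence is read after 20 hr of 700 uM copper sulfate induction at ambient temperature.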
MCF10A rerep = A quantitative high throughput screen for small molecules that induce DNA re-replication in MCF 10a normal breast cells. MCF 10A DNA re-replication, Hoechst nuclear intensity, 48 h. Potency, µM (doses to about 46.1 µM), for inactives: top-dose activity, positive = re-replication, actives largely listed as activators. actives 2.9% (n = 350,000); note: potency is the fitted concentration of half-maximal effect; % of control where 0% means no effect; nearly all actives have a fitted effect of over 50% in size
IL1B secr inh = qHTS for Inhibitors of Inflammasome Signaling: IL-1-beta AlphaLISA Primary Screen; AID 743279, 2014; THP-1 LPS/ATP IL-1B secretion, AlphaLISA, 16 h; active compounds read low; activity change, % at 57.5 µM; actives 4.7% (n = 360,000); in the data active = activity change below about -50%; inconclusive = mostly about -30% to -49%; note: % is set by controls: 0 for no effect and ±100 for the full control effect
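THP-1 cells pretreated 1 hr with compounds (up to 57.5 uM final), then stimulated with LPS (250 ng/mL final) plus ATP (1.25 mM final); secreted IL-1B measured by AlphaLISA after 16 hr, decreased signal indicating inhibition.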
SW480 rereplic = A quantitative high throughput screen for small molecules that induce DNA re-replication in SW480 colon adenocarcinoma cells; actives 1.8% (n = 340,000); Potency, µM (highest dose often 46.1 µM), for the others: at the top dose re-replication activation, actives largely listed as activators; SW480 DNA re-replication, Hoechst DNA content imaging, 48 h; AID 624297, 2012; note: potency is the fitted concentration of half-maximal effect; % of control where 0% means no effect; nearly all actives have a fitted effect of over 55% in size
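Image-based read-out: total Hoechst fluorescence of nuclei (405 nm excitation, 500-530 nm emission), with hits raising the fraction of high-intensity nuclei. SW480 colon cells incubated 48 hr with compounds at 37 C.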
* hit, by the source's call; ? = inconclusive; . = no result given; [ ] = dose if it differs, or a comment. Unless noted, calls come from the whole dose curve; as a rule, active = well fitted curve in the direction sought with a large enough effect; inconclusive = small, poorly fitted or top-dose-only effect, or another doubt; inactive = no such curve, though single readings can be large; an effect the other way counts as inactive or inconclusive.

SMILES	Gal4-VP16 FLuc	RORgamma inh	MCF10A rerep	IL1B secr inh	SW480 rereplic
COc1ccc(-c2noc(CCCC(=O)Nc3ccc(C(N)=O)cc3)n2)cc1	2.5µM*	1.6µM*	-6%	40	2%
COc1cc(/C=C/C(=O)Nc2ccc3[nH]c(=O)[nH]c3c2)cc(OC)c1OC	-14%	18%	3%	-72*	-3%
CCOc1ccc(S(=O)(=O)NCc2ccncc2)cc1NC(=O)c1ccccc1F	-14%	-10%	?	55	3%
CCN1CCc2c(sc(NC(=O)c3ccc(C(=O)c4ccccc4)cc3)c2C(N)=O)C1	-24%	-39%	?	-72*	3%
CCCCCCCC/C=C\CCCCCCCC(=O)NC(C)C(=O)O (configuration not stated)	-1%	2%	.	.	.
COc1ccc2nc(NC(=O)c3ccccc3[N+](=O)[O-])sc2c1	-18%	0%	-4%	-7	8%
CCOc1ccccc1NC(=O)c1nc[nH]c1C(=O)Nc1ccccc1OCC	4µM*	2µM*	?	25	21µM*
O=[N+]([O-])c1ccc(C2CN=C(Nc3ccccc3)S2)cc1 (configuration not stated)	17%	-15%	6%	-14	-6%
Cc1ccc(NC(=O)CCc2nnc3ccc(N4CCC(C)CC4)nn23)nc1	-9%	9%	5%	-53*	-14%
CC1=CC(C)(C)n2c(O)c(N=NC(N)=S)c3cccc1c32	2µM*	1.1µM*	18%	0	3%
COc1ccc(C2CC(c3cccs3)=NN2C(=O)c2ccccc2)cc1OC (configuration not stated)	1%	21%	1%	-23	2%
CCc1ccc2nc(NC(=O)C3CSC4(C)CCC(=O)N34)sc2c1 (configuration not stated)	.	.	23%	-55*	6%
Cc1cc(C)c2[nH]c(=O)c(CN(Cc3ccc4c(c3)OCO4)Cc3nnnn3C3CCCC3)cc2c1	-13%	-42%	-1%	-51*	4%
Cc1c(OC(C)C(=O)N2C[C@H]3C[C@@H](C2)c2cccc(=O)n2C3)ccc2c3c(c(=O)oc12)CCCC3 (some centres not stated)	-1%	30%	-1%	-1	1%
COc1c(C)cccc1C(=O)Nc1ccc(N2CCOCC2)c(Cl)c1	-15%	17%	-1%	-69*	-4%
CC(=O)Nc1nc2ccccc2n1Cc1ccccc1C	3.2µM*	2µM*	?	?	21%
CCOC(=O)N1CCC(Nc2ncnc3c2cnn3-c2ccc(Cl)cc2)CC1	8%	8.9µM*	-1%	-22	-7%
Cc1ccc(N2CC(C)Cn3c2nc2c3c(=O)[nH]c(=O)n2C)cc1C (configuration not stated)	4%	4%	0%	31	-2%
Cc1cc(C)n(CCc2nc(-c3ccc(C)o3)cs2)n1	11µM*	?	26%	17	3%
Cc1ccc(C(=O)N2CCCC(C(=O)c3ccc(Oc4ccccc4)cc3)C2)cn1 (configuration not stated)	?	21%	5%	-80*	-120%
Cc1cc(C)c2nc(N(CCCN(C)C)C(=O)c3ccc4c(c3)OCCO4)sc2c1	.	.	18µM*	-79*	?
CCN(C(=O)COC(=O)C(c1ccccc1)c1ccccc1)c1c(N)n(Cc2ccccc2)c(=O)[nH]c1=O	.	.	-11%	-5	14%
O=c1[nH]c(=S)[nH]c2c1C(C1CCCCC1)OC(C1CCCCC1)C2 (configuration not stated)	.	.	.	0	.
CN(CCOc1ccc(Cl)cc1)C(=O)c1cc([N+](=O)[O-])ccc1N1CCOCC1	.	.	16%	-5	1%
COc1ccc(NC(=O)n2ncc3c(C)cccc32)cc1	2.5µM*	?	?	11	?
SMILES	Gal4-VP16 FLuc	RORgamma inh	MCF10A rerep	IL1B secr inh	SW480 rereplic
C[C@@H]1CCCCO[C@@H](CN(C)C(=O)Cc2ccccc2)[C@@H](C)CN([C@H](C)CO)C(=O)c2cc(NC(=O)C3CCCCC3)ccc2O1	.	.	.	-21	.
COc1cccc(/C=N/NC(=O)c2ccc([N+](=O)[O-])cc2Cl)c1O	0.63µM*	0.35µM*	?	69	?
NS(=O)(=O)c1ccc(CCNC(=O)COC(=O)C2CCC2)cc1	-9%	-24%	0%	32	-5%
C/C(=N\Nc1cc(C)nc(-c2ccccc2O)n1)c1ccccc1O	2%	-22%	?	7	?
Nc1ccc(N=Nc2ccccc2)c2cccnc12	8%	-37%	0%	-21	-5%
O=C(NCc1cccnc1)/C(=C/c1ccc(-c2cccc(Cl)c2)o1)S(=O)(=O)c1ccccc1	?	11µM*	?	-106*	4%
CCc1nc2ccc(C(=O)N(C)CCCN(C)C)cn2c1N(C)Cc1cc2ccccc2s1	.	.	.	-9	.
Cc1ccc(S(=O)(=O)N/N=C/c2ccc(C#N)cc2)cc1	-8%	9%	6%	-5	-7%
CCN(CC)CCN(Cc1cc2cc3c(cc2[nH]c1=O)OCO3)C(=S)NCc1ccco1	-11%	-3%	1%	-63*	0%
CCCCC[C@@H]1CCCCC[C@@H](O)C[C@@H](O)[C@@H](O)/C=C/C(=O)O1	.	.	.	-15	.
O=P(O)(O)OC1[C@H](O)[C@H](OP(=O)(O)O)C(OP(=O)(O)O)[C@H](OP(=O)(O)O)[C@H]1O (some centres not stated)	0%[1.91 µM]	-18%[1.91 µM]	.	.	.
CCN1CCc2c(sc(NC(=O)Nc3ccc(Cl)c(Cl)c3)c2C(N)=O)C1	-19%	36%	9.2µM*	-52*	15µM*
COc1cccc(-c2cnc(C(O)c3ccc(C)c(F)c3)[nH]2)c1 (configuration not stated)	.	.	.	3	.
c1ccc(CNc2oc(-c3ccccc3)nc2-c2ccccc2)cc1	1%	34%	.	.	.
Cc1ccc(CC(=O)Nc2ccc([N+](=O)[O-])cc2C)cc1	-9%	-4%	19%	-57*	-5%
COc1cc(C2CC(c3cccnc3)=NN2c2ccc(F)cc2)cc(OC)c1OC (configuration not stated)	?	-3%	?	26	8.2µM*
Cc1cc2nc(N)sc2cc1C	-6%	?	-4%	-12	-7%
c1ccc(Nc2ncncc2-c2ccc3c(c2)OCO3)cc1	-11%	-8%	.	.	.
CCCCCCCCC(=O)N/N=C(\C)c1ccco1	5%	?	0%	5	2%
